Experimental data as given in the supplement of paper PMC8773631.
Counter-ions that a name gives are not always drawn. ± gives the uncertainty stated by the source.

Test system: NCC-MFS5-C1
Assay: cell viability relative to DMSO control; higher = less growth inhibition
Conditions: 10 µM; treatment time: 3 days
Description: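 NCC-MFS5-C1 myxofibrosarcoma cells (1x10^4 per well, 384-well) were treated on day 2 with 10 µM of each drug. On day 5, viability was read by CCK-8 absorbance at 450 nm and normalised to the DMSO control (%), n = 2.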

Structure (SMILES)	cell viability
CC[C@@]1(O)C(=O)OCc2c1cc1n(c2=O)Cc2cc3ccccc3nc2-1 [Camptothecin]	52.5 ± 6.1%
Cn1c(CCCC(=O)O)nc2cc(N(CCCl)CCCl)ccc21 [Bendamustine HCl]	66.3 ± 8.2%
CC(=O)OC12COC1CC(O)C1(C)C(=O)C(O)C3=C(C)C(O)CC(O)(C(OC(=O)c4ccccc4)C21)C3(C)C (configuration not stated) [10-Deacetylbaccatin-III]	86.6 ± 0.96%
C=CCN1CC[C@]23c4c5ccc(O)c4O[C@H]2C(=O)CC[C@@]3(O)[C@H]1C5 [Naloxone HCl]	72.1 ± 2.9%
C=C1C[C@@H]2[C@H](CC[C@]3(C)C(=O)CC[C@@H]23)[C@@]2(C)C=CC(=O)C=C12 [Exemestane]	100 ± 4.3%
N.N.[Cl][Pt][Cl] [Cisplatin]	79.1 ± 4.2%
NCCCNCCSP(=O)(O)O [Amifostine]	103 ± 3%
O=P1(N(CCCl)CCCl)NCCCO1 (configuration not stated) [Cyclophosphamide Monohydrate]	85.6 ± 2.8%
O=P1(NCCCl)OCCCN1CCCl (configuration not stated) [Ifosfamide]	79.9 ± 6.8%
O=C(O)CCCc1ccc(N(CCCl)CCCl)cc1 [Chloroambucil]	99.4 ± 29%
Cc1c(N)nc(C(CC(N)=O)NCC(N)C(N)=O)nc1C(=O)NC(C(=O)NC(C)C(O)C(C)C(=O)NC(C(=O)NCCc1nc(-c2nc(C(=O)NCCC[S+](C)C)cs2)cs1)C(C)O)C(O[C@@H]1O[C@@H](CO)[C@@H](O)[C@H](O)[C@@H]1O[C@H]1O[C@H](CO)[C@@H](O)[C@H](OC(N)=O)[C@@H]1O)c1cnc[nH]1 (some centres not stated) [Bleomycin Sulfate]	78.3 ± 12%
C/C=C(\C)C(=O)N[C@@H](c1ccccc1)[C@@H](O)C(=O)O[C@H]1C[C@@]2(O)[C@@H](OC(=O)c3ccccc3)[C@@H]3[C@]4(OC(C)=O)CO[C@@H]4C[C@H](O)[C@@]3(C)C(=O)[C@H](OC(C)=O)C(=C1C)C2(C)C [Cephalomannine]	50.2 ± 8.7%
